Tests used:
Assay in all cases: DAPPL (digital affinity profiling via proximity ligation, sequencing); 10 mM Tris-HCl pH 7.5, 50 mM NaCl, 1 mM DTT, 4% glycerol, room temperature, 30 min; GST-TFs on glutathione beads, 16-mer random dsDNA library, 0.1% formaldehyde crosslink after washing; high values mean tight binding
Settings in all cases: protein: recombinant; tags: N-terminal GST; dsDNA, one strand shown
[1] = biological target: T1, FLI1 (Homo sapiens, UniProt Q01543 1-452)
T1 sequence: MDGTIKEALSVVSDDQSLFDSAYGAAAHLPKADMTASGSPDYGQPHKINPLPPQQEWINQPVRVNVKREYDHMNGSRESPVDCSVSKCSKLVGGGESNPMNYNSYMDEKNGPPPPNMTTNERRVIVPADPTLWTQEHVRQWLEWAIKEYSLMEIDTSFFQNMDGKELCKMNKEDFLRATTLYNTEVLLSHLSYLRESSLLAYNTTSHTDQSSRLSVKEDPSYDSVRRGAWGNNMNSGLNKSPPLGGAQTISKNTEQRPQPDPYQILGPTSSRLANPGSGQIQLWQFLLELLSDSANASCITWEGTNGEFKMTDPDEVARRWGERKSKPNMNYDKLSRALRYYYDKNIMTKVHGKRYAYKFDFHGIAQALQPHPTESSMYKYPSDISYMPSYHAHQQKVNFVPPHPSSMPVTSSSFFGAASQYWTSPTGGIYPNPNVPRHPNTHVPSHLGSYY
How it was run: (§1)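 Pools of DNA-barcoded human transcription factors, expressed in yeast as GST fusions on glutathione beads and combined with a tag-only sample, were incubated with 200 nmole of a 16-mer random double-stranded DNA library. Incubation took 30 min at room temperature in Tris/NaCl/DTT/glycerol buffer and was followed by washing, 0.1% formaldehyde crosslinking, proximity ligation (BsaI/T4 ligase, 1 h, 37 °C), PCR amplification and sequencing on an Illumina NextSeq500. Binding signal is the ratio of a hexamer's read frequency for a factor to its frequency for the tag-only sample.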

[2] = biological target: T2, ELK1 (Homo sapiens, UniProt P19419 1-428)
T2 sequence: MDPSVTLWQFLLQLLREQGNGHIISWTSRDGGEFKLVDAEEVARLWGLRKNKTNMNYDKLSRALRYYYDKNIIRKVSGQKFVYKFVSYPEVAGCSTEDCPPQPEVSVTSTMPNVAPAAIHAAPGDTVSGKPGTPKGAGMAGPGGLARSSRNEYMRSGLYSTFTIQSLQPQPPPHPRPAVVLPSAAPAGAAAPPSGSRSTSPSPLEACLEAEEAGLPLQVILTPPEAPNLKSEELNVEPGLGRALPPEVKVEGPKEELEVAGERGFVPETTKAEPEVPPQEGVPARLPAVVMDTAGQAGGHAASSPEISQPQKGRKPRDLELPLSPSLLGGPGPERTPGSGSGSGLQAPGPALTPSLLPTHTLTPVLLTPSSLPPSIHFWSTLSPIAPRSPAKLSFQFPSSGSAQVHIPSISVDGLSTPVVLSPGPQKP
How it was run: as §1

[3] = biological target: T3, GABPA (Homo sapiens, UniProt Q06546 1-454)
T3 sequence: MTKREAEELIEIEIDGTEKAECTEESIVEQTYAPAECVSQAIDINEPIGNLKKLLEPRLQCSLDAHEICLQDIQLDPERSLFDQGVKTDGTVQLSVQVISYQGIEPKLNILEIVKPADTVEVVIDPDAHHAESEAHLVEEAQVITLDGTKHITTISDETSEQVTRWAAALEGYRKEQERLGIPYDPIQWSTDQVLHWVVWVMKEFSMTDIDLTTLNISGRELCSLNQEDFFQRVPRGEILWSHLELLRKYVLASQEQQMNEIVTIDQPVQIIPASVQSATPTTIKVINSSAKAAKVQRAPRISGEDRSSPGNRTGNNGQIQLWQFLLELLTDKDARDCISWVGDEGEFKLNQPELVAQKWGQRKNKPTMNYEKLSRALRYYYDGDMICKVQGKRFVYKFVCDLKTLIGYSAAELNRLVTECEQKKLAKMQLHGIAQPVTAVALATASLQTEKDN
How it was run: as §1

[4] = biological target: T4, ERG (Homo sapiens, UniProt P11308 1-479)
T4 sequence: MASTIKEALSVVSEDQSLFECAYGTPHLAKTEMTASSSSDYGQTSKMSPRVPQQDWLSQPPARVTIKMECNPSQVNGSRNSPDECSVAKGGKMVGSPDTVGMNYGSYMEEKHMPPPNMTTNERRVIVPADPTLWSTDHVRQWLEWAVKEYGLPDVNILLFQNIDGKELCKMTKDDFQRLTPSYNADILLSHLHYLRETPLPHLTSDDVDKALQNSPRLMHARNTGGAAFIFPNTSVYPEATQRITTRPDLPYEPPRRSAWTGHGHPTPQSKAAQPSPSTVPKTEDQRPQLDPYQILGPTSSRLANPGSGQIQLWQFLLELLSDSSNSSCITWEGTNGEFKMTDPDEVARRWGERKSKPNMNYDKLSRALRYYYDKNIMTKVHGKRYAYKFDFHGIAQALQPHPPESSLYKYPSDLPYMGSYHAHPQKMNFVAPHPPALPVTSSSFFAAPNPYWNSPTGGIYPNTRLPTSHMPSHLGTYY
How it was run: as §1

[5] = biological target: ELF1 (Homo sapiens, UniProt P32519 1-619)
How it was run: as §1

[6] = biological target: T5, EHF (Homo sapiens, UniProt Q9NZC4 1-300)
T5 sequence: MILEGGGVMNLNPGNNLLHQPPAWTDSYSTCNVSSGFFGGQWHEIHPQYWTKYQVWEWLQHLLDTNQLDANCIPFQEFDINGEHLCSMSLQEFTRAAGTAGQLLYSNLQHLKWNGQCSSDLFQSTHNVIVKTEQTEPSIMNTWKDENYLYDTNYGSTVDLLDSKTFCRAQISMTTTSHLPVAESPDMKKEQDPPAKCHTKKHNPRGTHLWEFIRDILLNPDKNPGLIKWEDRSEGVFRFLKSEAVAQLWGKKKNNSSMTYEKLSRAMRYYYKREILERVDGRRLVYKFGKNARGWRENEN
How it was run: as §1

[7] = biological target: SPI1 (Homo sapiens, UniProt P17947 1-270)
How it was run: as §1

[8] = biological target: SPIB (Homo sapiens, UniProt Q01892 1-262)
How it was run: as §1

[9] = biological target: T6, ELK3 (Homo sapiens, UniProt P41970 1-407)
T6 sequence: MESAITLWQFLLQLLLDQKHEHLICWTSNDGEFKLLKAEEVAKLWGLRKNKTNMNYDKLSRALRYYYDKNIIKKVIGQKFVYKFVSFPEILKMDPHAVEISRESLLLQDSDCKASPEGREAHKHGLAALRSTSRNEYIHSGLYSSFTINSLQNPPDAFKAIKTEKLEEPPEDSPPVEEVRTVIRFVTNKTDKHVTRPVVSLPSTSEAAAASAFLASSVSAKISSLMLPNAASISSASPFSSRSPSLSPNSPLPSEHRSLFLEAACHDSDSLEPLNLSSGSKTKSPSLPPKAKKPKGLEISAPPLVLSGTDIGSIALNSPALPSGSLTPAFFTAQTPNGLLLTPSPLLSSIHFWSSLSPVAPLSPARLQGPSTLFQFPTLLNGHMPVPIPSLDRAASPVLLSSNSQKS
How it was run: as §1

SPIB, sequence (Q01892 whole entry): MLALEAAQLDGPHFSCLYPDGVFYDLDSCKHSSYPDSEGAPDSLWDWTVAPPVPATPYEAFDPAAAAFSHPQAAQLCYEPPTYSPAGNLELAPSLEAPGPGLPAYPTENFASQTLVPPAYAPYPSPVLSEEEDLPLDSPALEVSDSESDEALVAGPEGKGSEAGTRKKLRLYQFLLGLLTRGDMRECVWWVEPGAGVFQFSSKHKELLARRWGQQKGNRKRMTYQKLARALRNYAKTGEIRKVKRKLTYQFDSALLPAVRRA
ELF1, sequence (P32519 whole entry): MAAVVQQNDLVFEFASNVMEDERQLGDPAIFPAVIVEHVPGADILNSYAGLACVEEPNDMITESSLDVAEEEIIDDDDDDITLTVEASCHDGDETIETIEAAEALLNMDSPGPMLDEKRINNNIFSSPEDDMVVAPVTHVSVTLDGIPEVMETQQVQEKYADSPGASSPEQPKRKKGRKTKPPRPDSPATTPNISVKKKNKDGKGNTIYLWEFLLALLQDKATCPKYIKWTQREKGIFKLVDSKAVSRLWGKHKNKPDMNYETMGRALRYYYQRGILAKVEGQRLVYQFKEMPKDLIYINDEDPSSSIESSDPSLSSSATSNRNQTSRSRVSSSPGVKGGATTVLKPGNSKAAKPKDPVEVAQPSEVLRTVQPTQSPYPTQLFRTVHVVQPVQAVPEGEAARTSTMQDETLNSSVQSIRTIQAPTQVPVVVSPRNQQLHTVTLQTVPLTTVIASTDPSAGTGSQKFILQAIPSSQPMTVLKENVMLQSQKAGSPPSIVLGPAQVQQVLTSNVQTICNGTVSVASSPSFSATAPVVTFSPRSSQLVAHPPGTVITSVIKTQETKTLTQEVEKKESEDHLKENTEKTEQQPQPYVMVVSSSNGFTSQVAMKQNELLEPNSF

## TTGCCC
[1]
  binding signal: 1.37 fold enrichment (6-mer frequency, TF over GST control)
[2]
  binding signal: 1.43 fold enrichment (6-mer frequency, TF over GST control)
[3]
  binding signal: 1.33 fold enrichment (6-mer frequency, TF over GST control)
[4]
  binding signal: 1.28 fold enrichment (6-mer frequency, TF over GST control)
[5]
  binding signal: 1.3 fold enrichment (6-mer frequency, TF over GST control)
[6]
  binding signal: 1.22 fold enrichment (6-mer frequency, TF over GST control)
[7]
  binding signal: 1.29 fold enrichment (6-mer frequency, TF over GST control)
[8]
  binding signal: 1.33 fold enrichment (6-mer frequency, TF over GST control)
[9]
  binding signal: 1.23 fold enrichment (6-mer frequency, TF over GST control)

Source: PMC7862700, “An all-to-all approach to the identification of sequence-specific readers for epigenetic DNA modifications on cytosine”
